Data taken from the supplement of paper PMC6555819.

Tests used:
Assay in all cases: PBM binding z-score (relative to random genomic background probes); higher = stronger binding; sequences stand for … in GC…GCGATTGACAGCGTAGAATGAAGG
[1] = test system: RARb homodimer (NR concentration 270 nM)
Method in brief: (§1)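 Regression normalization was applied to scanned fluorescence from custom Agilent 4×180K protein-binding microarrays. Before scanning, arrays were incubated 1 h with ligand-free nuclear receptor dimers, and binding was detected with antibodies against each partner (one per run). Binding z-scores use the random background probes as reference.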

[2] = test system: RARg:RXRa (NR concentration 270 nM, RXRa partner concentration 90 nM)
Method in brief: as §1

[3] = test system: RARg homodimer (NR concentration 270 nM)
Method in brief: as §1

[4] = test system: RXRa DBDmut IVT, anti-RXR (DBD mutation: RXRa K156A/R161A, NR concentration 90 nM)
Method in brief: as §1

[5] = test system: RXRa homodimer (NR concentration 180 nM)
Method in brief: as §1

[6] = test system: THRa:RXRa (NR concentration 90 nM, RXRa partner concentration 90 nM)
Method in brief: as §1

[7] = test system: THRa homodimer (NR concentration 90 nM)
Method in brief: as §1

[8] = test system: VDR homodimer (NR concentration 270 nM)
Method in brief: as §1

| Sequence | PBM binding z-score [1] | PBM binding z-score [2] | PBM binding z-score [3] | PBM binding z-score [4] | PBM binding z-score [5] | PBM binding z-score [6] | PBM binding z-score [7] | PBM binding z-score [8] |
| --- | --- | --- | --- | --- | --- | --- | --- | --- |
| GATACATGGTCAAGGCCAGAGTACGCGTATTGAT | 0.856 | 0.785 | 0.985 | -0.244 | 0.439 | 0.149 | -0.41 | 0.0812 |
| ATCGAAAGGACGTGAGGTGAGTATACAGAAAGGC | 0.895 | 0.703 | 1.12 | -0.854 | 0.282 | 1.89 | 0.987 | 0.126 |
| TGTCCAAGTTCAAAGGTAACGTAAGTATCCACAC | 2.25 | 4.05 | 3.45 | 4.24 | 5.21 | 3.05 | 0.0637 | 4.33 |
| AGAATGAGGTTATTAAGATCAGAGAATTGCGGTC | 0.575 | 1.21 | 0.933 | 1.88 | 1.7 | 2.06 | 0.584 | 1.11 |
| CAAACTAGGTCAAGACGTCAAAGTCCGCTTCCCG | 3.2 | 4.09 | 4.74 | 1.65 | 3 | 2.68 | 0.895 | 0.581 |
| ATACCAAGGTGATCGTGAGGTCCTTGATACTAAC | 0.337 | 0.376 | 0.386 | 0.0286 | 0.487 | 1.94 | 0.903 | 0.291 |
| GGAATGAGGGCAAGTTGATAGCAGAGTTTGATGG | 1.65 | 1.55 | 2.21 | 2.79 | 1.04 | 1.85 | 1.02 | 2.22 |
